Several values for one entry are separate records, joined by “and”; a condition that tells them apart may be missing. Equal entries are not always repeated. Screen size: about 390,000 compounds; about 4,000 (1%) were called active. Roughly 4% stayed inconclusive and do not appear here. This is one part of a sample in which actives are shown more often than they occur. Calls follow the shape of the dose curve; as a rule, active = well fitted inhibition curve with a large enough effect; inconclusive = small, poorly fitted or top-dose-only effect; inactive = no such curve, though single readings can be large or run the other way. The source holds several records for some structures; these can differ, active in one and inactive in another.
What follows are compounds tested against Thioredoxin reductase 1, cytoplasmic (Rattus norvegicus) (UniProt O89049) (assay: qHTS Assay for Inhibitors of Mammalian Selenoprotein Thioredoxin Reductase 1 (TrxR1): qHTS). Details: recombinant rTrxR1, NADPH fluorescence consumption, selenite substrate; series mostly up to 114 µM; activity change, negative = inhibition: at the top concentration.
Sequence of Thioredoxin reductase 1, cytoplasmic (Rattus norvegicus) (O89049 whole entry, looked up): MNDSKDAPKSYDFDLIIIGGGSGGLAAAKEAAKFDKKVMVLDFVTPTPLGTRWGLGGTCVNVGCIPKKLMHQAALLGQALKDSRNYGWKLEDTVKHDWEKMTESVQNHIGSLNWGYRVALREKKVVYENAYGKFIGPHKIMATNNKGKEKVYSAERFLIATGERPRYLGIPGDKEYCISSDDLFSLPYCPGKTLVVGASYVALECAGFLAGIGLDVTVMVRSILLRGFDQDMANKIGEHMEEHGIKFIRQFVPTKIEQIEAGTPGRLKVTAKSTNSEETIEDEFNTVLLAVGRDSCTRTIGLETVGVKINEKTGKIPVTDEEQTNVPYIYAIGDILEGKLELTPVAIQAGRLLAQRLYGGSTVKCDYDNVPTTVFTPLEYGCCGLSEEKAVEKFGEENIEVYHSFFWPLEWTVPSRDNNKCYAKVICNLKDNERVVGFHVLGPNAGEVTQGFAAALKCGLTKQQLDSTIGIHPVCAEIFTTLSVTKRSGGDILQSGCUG
In short: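 Rat TrxR1 (90 nM in the dispensed reagent) was pre-reduced with 400 uM NADPH for 5 min at room temperature, then incubated with compound for 15 min. After 400 uM selenite was added, NADPH fluorescence (Ex 340/Em 450 nm) was followed for 8 min.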
% is scaled to controls: 0 for no effect and ±100 for the full control effect; potency is read from the fitted curve at half-maximal effect.
Also: nearly all actives have a fitted effect of over 65% in size.

| SMILES | activity change, negative = inhibition | Potency |
| --- | --- | --- |
| Cc1cc(C)nc(NNC2=CC(=O)CC(C)(C)C2)n1 | – | 14.1 µM (active) |
| COc1cc2[nH]c(=S)n(Cc3ccc(C)o3)c(=O)c2cc1OC | – | 8.91 µM (active) |
| Cc1cccc(C(CC(=O)NCC2(c3ccccc3)CCCC2)c2ccccc2)c1O (centres undefined) | 14.6% (inactive) | – |
| Cc1ccc(-n2c(=O)cc(N3CCN(Cc4ccccc4)CC3)[nH]c2=O)cc1 | -31.5% (inactive) | – |
| Cc1cccc(-c2nc(CS(=O)CC(=O)NC(C)CCc3ccccc3)c(C)o2)c1 (centres undefined) | – | 17.8 µM (active) |
| O=C1c2ccccc2C(=O)N1CCC(O)C[N+](=O)[O-] (centres undefined) | – | 70.8 µM (active) |
| O=C(CSc1ccc(-c2cccs2)nn1)Nc1ccccc1F | 45.6% [at 57.1 µM] (inactive) | – |
| COc1cccc(NCCC(=O)c2cccc([N+](=O)[O-])c2)c1 | – | 20 µM (active) |
| CN(C)c1ccc(/C=C/C=C/c2ccnc3ccccc23)cc1 | -12.8% (inactive) | – |
| Cc1sc(NC(=S)NC(=O)c2cccs2)nc1-c1ccc(CC(C)C)cc1 | 16.1% (inactive) | – |
| COc1cc(OC)c(OC)cc1/C=C1\C=Cc2ccccc21 | -6.02% (inactive) | – |
| Nc1ccccc1N | 14.3% (inactive) | – |
| OC(Cc1ccc2ccccc2n1)c1ccc(Cl)c(Cl)c1 (centres undefined) | 24.6% [at 0.0914 µM] (inactive) | – |
| CCN1CCc2nc3sc(C(=O)Nc4ccccc4OC(F)(F)F)c(N)c3cc2C1 | -1.24% (inactive) | – |
| Cc1ccccc1CN1CCC(CNC(=O)c2c(C)oc3ncnc(N4CCCCC4)c23)CC1 | 16.4% (inactive) | – |
| O=C(Cn1cc(SCc2cccc(Cl)c2)c2ccccc21)N1CCCCC1 | 17% (inactive) | – |
| CCc1nc2ccc(C(=O)N3CCN(c4cc(Cl)ccc4C)CC3)cc2nc1CC | 9.4% [at 57.1 µM] (inactive) | – |
| CCn1cc(C(=O)NCc2ccccc2)c(=O)c2cc(S(=O)(=O)N3CCCCC3)ccc21 | 24.3% (inactive) | – |
| N#C/C(=C/c1ccc(N2CCOCC2)o1)C(=O)N1CCOCC1 | – | 50.1 µM (active) |
| COc1ccc(-c2nc3nc(C)cc(C)n3c2Nc2c(C)cccc2C)cc1 | 5.66% (inactive) | – |
| CC(C)(C)c1cc(CN2CCN(CCC#N)CC2)cc(C(C)(C)C)c1O | – | 4.47 µM (active) |
| COc1ccc(S(=O)(=O)c2c(Nc3cccc(Cl)c3)sc(C(=O)c3ccccc3)c2N)cc1 | 23.1% (inactive) | – |
| COCc1ccc(C(=O)N2CCc3c([nH]c4ccccc34)C2c2ccccn2)s1 (centres undefined) | 29.7% [at 57.1 µM] (inactive) | – |
| COc1ccccc1NC(=O)N(O)C1(C#N)CCCCC1 | 0.82% (inactive) | – |
| O=C(NCCS(=O)(=O)N1CCN(c2ccc(F)cc2)CC1)c1ccccc1Br | 15.9% [at 57.1 µM] (inactive) | – |

| SMILES | activity change, negative = inhibition | Potency |
| --- | --- | --- |
| Cc1cccc(NC(=O)C2CCN(S(=O)(=O)c3c(C)noc3/C=C/c3ccco3)CC2)c1 | -7.03% (inactive) | – |
| CCOc1ccc(N2C(=O)CC(N(CCc3ccc(OC)c(OC)c3)C(=S)Nc3ccccc3)C2=O)cc1 (centres undefined) | -11.6% (inactive) | – |
| O=C(Nc1nc2ccc(F)cc2s1)c1nc(SCc2ccccc2F)ncc1Cl | 17.6% (inactive) | – |
| CC(C)[C@@H](NC(=O)OC(C)(C)C)C(=O)NCC1CCC(C(=O)N[C@@H](Cc2ccccc2)C(=O)O)CC1 (some centres undefined) | 17.4% [at 57.1 µM] (inactive) | – |
| O=C(Nc1ccc2oc(-c3ccc(O)c(Br)c3)nc2c1)c1cc2ccccc2o1 | 13.4% (inactive) | – |
| Cc1cc(Nc2cc(N3CCN(C)CC3)nc(Sc3ccc(NC(=O)C4CC4)cc3)n2)n[nH]1 | -3.3% [at 57.1 µM] (inactive) | – |
| Cc1cccc(N2CCN(C(=O)c3ccc4c(c3)CCN4S(=O)(=O)c3ccccc3)CC2)c1C | 23.9% (inactive) | – |
| Cc1ccc(OCCn2c(CNc3ccccc3C)nc3ccccc32)cc1 | 14.2% (inactive) | – |
| Cc1ccc(CNS(=O)(=O)c2ccc(-c3cc(C(F)(F)F)on3)s2)cc1 | 14.4% [at 57.1 µM] (inactive) | – |
| C/C(=N/Nc1nc(-c2ccccc2)c(CC(=O)O)s1)c1ccccc1 | – | 5.62 µM (active) |
| O=C(CCc1nc(CN2CCN(S(=O)(=O)c3ccc(Br)cc3)CC2)no1)N1CCCCC1 | 12.7% (inactive) | – |
| Cc1ccc(Cn2cnc3c(cnn3C(C)(C)C)c2=O)c(F)c1 | 17.2% (inactive) | – |
| O=C(Nc1ccccc1Cl)/C(Cl)=C(\Cl)S(=O)c1ccccc1 (centres undefined) | – | 0.398 µM (active) |
| Cc1ccc(Cl)cc1NC(=O)CCC(=O)N1CC(C)Sc2ccccc21 (centres undefined) | 1.51% (inactive) | – |
| COc1ccc(C(C[N+](=O)[O-])n2nc(C)cc2C)cc1 (centres undefined) | – | 8.91 µM (active) |
| CC(=O)Nc1ccc(N2C(=O)CC(Sc3nccc(C)n3)C2=O)cc1 (centres undefined) | 33.8% (inactive) | – |
| O=C(Nc1ccc2nc(SCC(=O)N3CCCc4ccccc43)sc2c1)c1ccc(Cl)cc1 | 38.1% (inactive) | – |
| CCCS(=O)(=O)C(=C1Nc2ccccc2N1)S(=O)(=O)CCC | -18.4% (inactive) | – |
| COc1ccc(CNC(=O)CS(=O)Cc2nc(-c3cccc(C)c3)oc2C)cc1 (centres undefined) | -11.3% (inactive) | – |
| O=C(Nc1ccc2nc(SCCOc3ccccc3Cl)sc2c1)c1ccco1 | -8.93% (inactive) | – |
| O=C(Nc1ccc(Br)cc1)c1ccc(Br)c(S(=O)(=O)NCc2ccccc2)c1 | 13.6% [at 57.1 µM] (inactive) | – |
| Nc1nc(N)c(N=O)c(N)n1 | -5.22% (inactive) | – |
| COc1ccc(Cn2cc(C(=O)c3ccc(C)cc3)c(=O)c3cc(OC)c(OC)cc32)cc1 | 21.9% (inactive) | – |
| CCCN1CCC(=O)N(C(CSc2ccc(C)cc2)Cc2ccccc2)CC1 (centres undefined) | -13.5% (inactive) | – |
| N#Cc1ccc[n+](CC(=O)c2ccc(F)cc2)c1 | -15.1% (inactive) | – |

| SMILES | activity change, negative = inhibition | Potency |
| --- | --- | --- |
| CN(C)c1ccc(/C=C/c2c3ccccc3nc3ccccc23)cc1 | 7.73% (inactive) | – |
| Cc1cccc(-n2ncc(C(=O)N3CCC(C)CC3)c2C2CCN(C(=O)OC(C)(C)C)CC2)c1 | 29.8% (inactive) | – |
| Cc1ccc(C=O)cc1Cl | 27.3% (inactive) | – |
| CCOC(=O)C(=Cc1ccccc1OC)C(=O)OCC | – | 44.7 µM (active) |
| COC(=O)c1cc(NC(=O)c2cnc(SC)nc2-c2ccccc2)cc(C(=O)OC)c1 | 7.82% [at 57.1 µM] (inactive) | – |
| CC(C)(C)c1ccc(C(CC(=O)O)NS(=O)(=O)Cc2ccccc2)cc1 (centres undefined) | 26.7% (inactive) | – |
| O=S(=O)(c1ccccc1)c1nc(-c2ccc(Cl)cc2Cl)oc1N1CCCCC1 | 28.6% [at 57.1 µM] (inactive) | – |
| O=C1c2ccccc2C(=O)N1CCOc1ccc(F)cc1 | 17.5% (inactive) | – |
| Cc1cc(C)cc(NC(=O)CSc2nc3nccnc3c(=O)n2CCc2c[nH]c3ccccc23)c1 | 7.71% (inactive) | – |
| O=C(O)/C(=C/c1cccnc1)NC(=O)c1ccccc1 | -10.9% (inactive) | – |
| Cc1ccccc1CNC(=O)C1CCCN(S(=O)(=O)N(C)c2ccc(F)cc2)C1 (centres undefined) | -1.25% (inactive) | – |
| COc1ccc(NS(=O)(=O)c2cc3c4c(c2)CC(=O)N4CCC3)cc1Cl | 18.3% [at 57.1 µM] (inactive) | – |
| COc1ccc(-c2nc(CS(=O)CC(=O)N3CCc4ccccc4C3)c(C)o2)cc1 (centres undefined) | – | 7.94 µM (active) |
| O=C(Nc1ccc2nc(SCCOc3ccccc3)sc2c1)c1ccco1 | -12.7% (inactive) | – |
| OCCNc1ncnc2oc(-c3ccco3)c(-c3ccco3)c12 | – | 50.1 µM (active) |
| COc1ccc(-c2nc(C)c(CCNC(=O)c3ccc(C(F)(F)F)cc3)s2)cc1OC | 14.7% [at 57.1 µM] (inactive) | – |
| O=C(/C=C/c1ccco1)Nc1cccc(-c2nc3ccccc3[nH]2)c1 | – | 79.4 µM (active) |
| O=C(NCc1ccccc1Cl)c1cccn1-c1nnc(N2CCCCC2)s1 | -0.494% [at 57.1 µM] (inactive) | – |
| CN(C)c1cccc(C(=O)Nc2nc3ccc(S(=O)(=O)NC(C)(C)C)cc3s2)c1 | 13.9% [at 57.1 µM] (inactive) | – |
| Cc1ccc(C)c(N2CCN(Cc3nnc(-c4ccccc4)o3)CC2)c1 | 16.7% (inactive) | – |
| Cc1ccc(C)c(NC(=O)C2Cc3ccccc3CN2C(=O)OCc2ccccc2)c1 (centres undefined) | 0.243% (inactive) | – |
| Cc1noc(C)c1NC(=O)Nc1cccc2c1O[C@H](CN(C)C(=O)Nc1ccccc1)[C@@H](C)CN([C@H](C)CO)C2=O | 5.71% (inactive) | – |
| CN(C)c1ccc(C=Nc2ccc(/C=C/c3ccnc4ccccc34)cc2)cc1 | -22.1% (inactive) | – |
| Cn1nnnc1SCC(=O)Nc1sccc1C(N)=O | 13.4% [at 11.4 µM] (inactive) | – |
| CCOc1cccc(CC(=O)N2CCc3c([nH]c4ccccc34)C2c2ccc(F)cc2)c1OCC (centres undefined) | 38.1% [at 57.1 µM] (inactive) | – |

| SMILES | activity change, negative = inhibition | Potency |
| --- | --- | --- |
| Cc1cccc(NC(=O)C2CCCN2S(=O)(=O)c2cccc3nsnc23)c1C (centres undefined) | 24.3% (inactive) | – |
| Cc1ccc(C)c(N2CCN(C(=O)Cc3c(C(=O)O)c(C)cn3C)CC2)c1 | 19.2% [at 57.1 µM] (inactive) | – |
| Cc1ccc(S(=O)(=O)c2cn(Cc3ccccc3)c3cc(N4CCCC4)c(F)cc3c2=O)c(C)c1 | – | inactive |
| O=C(O)C1=C/C(=C/C=[N+]2c3cc(O)c(O[C@H]4OC(CO)[C@@H](O)[C@@H](O)[C@@H]4O)cc3C[C@@H]2C(=O)[O-])C[C@H](C(=O)O)N1 (some centres undefined) | -0.117% (inactive) | – |
| COc1ccc(NS(=O)(=O)c2cc(NC(=O)CC(=O)c3ccc([N+](=O)[O-])cc3)ccc2C)cc1 | 8.24% (inactive) | – |
| CN(Cc1ccco1)S(=O)(=O)c1nnc(NC(=O)c2ccccc2)s1 | – | inactive and 17.8 µM (active) |
| CCOc1ccc(-c2ccc(SCC(=O)N3CCOCC3)nn2)cc1 | 20.2% [at 57.1 µM] (inactive) | – |
| COC(=O)c1cc(NC(=O)CCc2c(C)nc3c4c(C)cc(C)nc4nn3c2C)cc(C(=O)OC)c1 | 11.9% (inactive) | – |
| O=C(Nc1cccc(Cl)c1)c1csnn1 | 12% (inactive) | – |
| Brc1ccc2c(c1)NC(c1cccnc1)=NC(c1ccccc1)=N2 | 25% (inactive) | – |
| Cc1ccccc1-n1nc(C)c2c1N=C1C(Cl)=CC(Cl)=CN1C2c1ccc(C(=O)O)cc1 (centres undefined) | – | 12.6 µM (active) |
| Cc1noc(/C=C/N(C)C)c1S(=O)(=O)N1CCCC(C(=O)Nc2cccc(F)c2)C1 (centres undefined) | 0.96% (inactive) | – |
| CCOC(=O)c1ccc(NC2=CC(c3ccc(OCC)cc3)N(c3ccc(C(=O)OCC)cc3)C2=O)cc1 (centres undefined) | 6.64% (inactive) | – |
| COc1cccc(CNC(=O)Cn2c(=O)c3cccn3c3ccc(F)cc32)c1OC | 17.7% (inactive) | – |
| COc1ccc(Cl)cc1C(=O)NNC(=S)NC(=O)/C=C/c1ccco1 | 7.92% (inactive) | – |
| CCCOc1ccc(C(=O)Nc2ccc3oc(-c4cccc(Cl)c4Cl)nc3c2)cc1 | 37.6% (inactive) | – |
| O=C(C1CCC(Cn2c(=O)c3sccc3n(Cc3ccccc3F)c2=O)CC1)N1CCCCC1 (centres undefined) | 44.2% [at 57.1 µM] (inactive) | – |
| O=C(NC(=S)Nc1ccccc1C(=O)O)c1ccc(-c2ccc(Br)cc2)o1 | – | 44.7 µM (active) |
| Cc1cc(C)c2oc(C(=O)Nc3c(C(=O)Nc4ccccc4)oc4ccccc34)cc(=O)c2c1 | 29% (inactive) | – |
| CCOc1cccc2c1N[C@@H](c1ccc(C(=O)O)cc1)[C@H]1CC=C[C@@H]21 | – | 11.2 µM (active) |
| COc1cc(-c2cc3n(C)c(C)c(CCC(=O)Nc4ccc(F)cc4)c(=O)n3n2)cc(OC)c1OC | 41.7% [at 57.1 µM] (inactive) | – |
| Cc1ccc(-c2nn(-c3ccccc3)cc2CN(Cc2ccccc2)C(=O)CCC(=O)O)o1 | – | 39.8 µM (active) |
| C#CC(C)(CC)NC(=O)Cn1nnc(-c2ccc(OCc3c(F)cccc3Cl)cc2)n1 (centres undefined) | 28.4% (inactive) | – |
| COc1ccc(N2C(=O)CS(=O)(=O)C23C(=O)N(Cc2ccc(C)cc2)c2ccccc23)cc1Cl (centres undefined) | 23.5% (inactive) | – |

Reference: PubChem BioAssay AID588453 (National Center for Advancing Translational Sciences (NCATS), 2011)
